Assay results as given in PubChem BioAssay AID1851 (National Center for Advancing Translational Sciences (NCATS), 2009).
The campaign covered roughly 16,000 compounds. About 5,100 (32%) were called active. Not shown: some 25% with an inconclusive outcome. The list shows a part of the results. A number with no mark means an inactive call. Calls follow the shape of the dose curve; as a rule, active = well fitted curve in the direction sought with a large enough effect; inconclusive = small, poorly fitted or top-dose-only effect, or effect the other way; inactive = no such curve, though single readings can be large or run the other way.

Molecular target: Cytochrome P450 3A4 (Homo sapiens) (UniProt P08684)
Experiment: Cytochrome panel assay with activity outcomes
Conditions: recombinant CYP, pro-luciferin dealkylation, luminescence, p450-cyp3a4; series mostly up to 57.1 µM
% is scaled to controls: 0 for no effect and ±100 for the full control effect.

Chain of Cytochrome P450 3A4 (Homo sapiens) (P08684 whole entry, looked up): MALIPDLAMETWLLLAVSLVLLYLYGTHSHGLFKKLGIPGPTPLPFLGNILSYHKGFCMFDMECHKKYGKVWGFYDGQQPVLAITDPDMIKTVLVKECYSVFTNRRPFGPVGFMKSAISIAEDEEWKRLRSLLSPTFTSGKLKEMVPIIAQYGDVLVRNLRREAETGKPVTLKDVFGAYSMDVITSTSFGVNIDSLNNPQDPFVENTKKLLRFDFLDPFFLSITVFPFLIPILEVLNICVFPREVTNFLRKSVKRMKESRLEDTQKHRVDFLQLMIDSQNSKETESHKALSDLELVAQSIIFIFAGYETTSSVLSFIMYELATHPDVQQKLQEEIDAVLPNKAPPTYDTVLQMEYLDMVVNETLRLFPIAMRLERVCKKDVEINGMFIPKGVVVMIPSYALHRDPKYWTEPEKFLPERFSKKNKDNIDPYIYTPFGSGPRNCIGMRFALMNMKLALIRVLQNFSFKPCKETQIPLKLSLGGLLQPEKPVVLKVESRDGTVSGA

Row | SMILES | AC50 | activity, negative = inhibition
1 | NC(N)=N/N=C(\c1ccc(Cl)cc1)C1CC1 | – | -13.1% [at 11.4 µM]
2 | C[C@@H]1CCC[C@H](C)N1 | – | -0.959% [at 25.6 µM]
3 | O=C(CSCc1ccccc1Cl)NN1C(=O)c2ccccc2C1=O | 14.1 µM (active) | –
4 | O=c1[nH]c(=O)c2nc3ccccc3nc2[nH]1 | inactive | –
5 | CC1CCC(=NNC(=O)Cc2ccccc2)CC1 (stereo unspecified) | – | -1.06% [at 2.29 µM]
6 | COc1ccc(F)cc1S(=O)(=O)NC(Cc1ccccc1)C(N)=O (stereo unspecified) | 15.8 µM (active) | –
7 | COC(=O)CSc1nc(C)cc(C(F)(F)F)c1C#N | – | -14.9% [at 2.29 µM]
8 | Nc1ncnc2nc(N3CCN(CCO)CC3)[nH]c12 | – | -3.68% [at 11.4 µM]
9 | CCOC(=O)CC(NC(=O)c1ccco1)c1ccc(OC)cc1 (stereo unspecified) | inactive | –
10 | Cc1ncc(N=Nc2ccccc2Cl)c(-c2ccccc2)n1 | inactive | –
11 | O=C(N/C(=C\c1cccnc1)C(=O)N1CCOCC1)c1cccc(Br)c1 | 1 µM (active) | –
12 | Cc1nc2sccn2c(=O)c1Cl | inactive | –
13 | CC(C)(Sc1ccc(CCN(CCCCC2CCCCC2)C(=O)NC2CCCCC2)cc1)C(=O)O | 3.98 µM (active) | –
14 | COc1ccccc1CCn1c(=O)c(CCc2ccccc2)nc2cncnc21 | 3.16 µM (active) | –
15 | O=C(O)CCc1nc(-c2ccccc2-n2cccc2)no1 | 2.51 µM (active) | –
16 | CS(=O)(=O)Nc1cccc(-c2nc(NCc3cccnc3)c3ccccc3n2)c1 | 2 µM (active) | –
17 | Cc1ccc(Sc2c([N+](=O)[O-])ncn2C)cc1 | – | 11.7% [at 2.29 µM]
18 | CO[C@@H]1COC(=O)CCC[C@@H](C)[C@H](OC)COC(=O)CCC[C@H]1C | – | -19.8% [at 11.4 µM]
19 | COc1cccc(CNC(=O)C2CCN(S(=O)(=O)N3CCCCC3)CC2)c1 | 22.4 µM (active) | –
20 | CN(C)c1ccc(-c2nccc(NCc3ccccc3)n2)cc1 | 7.94 µM (active) | –
21 | CCN(CCCc1ccccc1)CCCc1ccccc1 | inactive | –
22 | CCOC(=O)c1c(O)[nH]c(=O)c(CC)c1C | – | -7.96% [at 11.4 µM]
23 | CC(C)NCCOCCSc1ccc(Cl)cc1 | inactive | –

Row | SMILES | AC50 | activity, negative = inhibition
24 | CCCCOc1ccc(C(=O)N/C(=C\c2cccc([N+](=O)[O-])c2)C(=O)OCCC)cc1 | 1 µM (active) | –
25 | CCC(C)C(NS(=O)(=O)c1ccc(C)cc1)C(=O)Oc1ccc2c3c(c(=O)oc2c1)CCC3 (stereo unspecified) | 7.94 µM (active) | –
26 | O=C(N/N=C/c1ccc2c(c1)OCO2)/C(=C/c1ccc2c(c1)OCO2)NC(=O)c1ccccc1 | 1.12 µM (active) | –
27 | CS(=O)(=O)Nc1cccc(-c2nccc(Nc3ccc(F)cc3)n2)c1 | 10 µM (active) | –
28 | Cc1cc(Oc2ccc(-c3ccccc3)cc2)nc(N2CCOCC2)n1 | inactive | –
29 | Cc1nc2ncnn2c(C)c1CCC(=O)NC(C)c1ccc2c(c1)OCCO2 (stereo unspecified) | 15.8 µM (active) | –
30 | CS(=O)(=O)N1CCC2(CCN(Cc3nccs3)CC2)CC1 | inactive | –
31 | Cc1cccc(NC(=O)c2ccc([N+](=O)[O-])o2)n1 | inactive | –
32 | COc1ccc2cc(CCNC(=O)C3CC3)c(=O)[nH]c2c1 | inactive | –
33 | [O-][N+]1(CC[N+]2([O-])CCCCC2)CCCCC1 | – | -11.4% [at 11.4 µM]
34 | O=C(CCC(=O)OCc1ccc(C(=O)Oc2ccccc2)cc1)Nc1cccc2ccccc12 | inactive | –
35 | Cc1cc(C)nc(NC(=O)/C=C/c2ccc(Cl)cc2Cl)c1 | – | 4.58% [at 2.29 µM]
36 | COCCNc1ncncc1-c1c(C)noc1C | 5.01 µM (active) | –
37 | O=C(Oc1cccc(Br)c1)c1cccnc1 | inactive | –
38 | NS(=O)(=O)c1cc(Cl)c(Cl)c(S(N)(=O)=O)c1 | inactive | –
39 | COc1ccc(Cl)cc1NC(=O)CN1C(=O)CSC1=O | 7.94 µM (active) | –
40 | CN(C)S(=O)(=O)Oc1ccsc1C(=O)Nc1ccc(Cl)cc1 | 15.8 µM (active) | –
41 | Cc1oc(-c2ccccc2F)nc1CS(=O)(=O)CC(=O)NCCCN(C)C1CCCCC1 | 10 µM (active) | –
42 | COc1ccc(NC(=O)N2CCCC3(CCN(C(=O)c4cccn4C)CC3)C2)cc1 | 25.1 µM (active) | –
43 | Cc1occc1C(=O)NNC(=O)Cc1ccccc1 | inactive | –
44 | NC(=O)C1=CN([C@@H]2O[C@@H](COP(=O)(O)OP(=O)(O)OC[C@@H]3O[C@H](n4cnc5c(N)ncnc54)[C@@H](OP(=O)(O)O)[C@@H]3O)[C@H](O)[C@@H]2O)C=CC1 | inactive | –
45 | Cc1cccc(NC(=O)N(Cc2nc3ccccc3c(=O)[nH]2)C2CCCC2)c1 | 15.8 µM (active) | –
46 | COc1ccccc1CN(Cc1cc2cc3c(cc2[nH]c1=O)OCCO3)Cc1nnnn1Cc1ccco1 | 10 µM (active) | –

Row | SMILES | AC50 | activity, negative = inhibition
47 | CCN1C(=O)[C@H]2[C@H]3[C@H](O)[C@H](O)C/C(=N/O[C@@H]4O[C@@H](COC(C)=O)[C@@H](OC(C)=O)[C@@H](OC(C)=O)[C@H]4OC(C)=O)[C@H]3CC[C@@H]2C1=O | – | -8.67% [at 11.4 µM]
48 | OC[C@@H]1NC[C@@H](O)[C@@H](O)[C@H]1O | inactive | –
49 | COc1ccc(CN(CCN(C)C)c2ccccn2)cc1 | – | -5.75% [at 25.6 µM]
50 | COc1ccc(Cc2nc3ccc(S(=O)(=O)N4CCOCC4)cc3[nH]2)cc1OC | 12.6 µM (active) | –
51 | Cc1ccc(Cn2nnc3c(=O)[nH]c(C4CCCN(C(=O)Nc5ccc(F)cc5F)C4)nc32)cc1 (stereo unspecified) | 7.08 µM (active) | –
52 | Cc1ccc(SCc2nnc(NC(=O)c3ccccc3)s2)cc1 | inactive | –
53 | Cc1cc(C)nc(SCC(=O)Nc2ccccc2[N+](=O)[O-])n1 | inactive | –
54 | CC(C)OC(=O)C(CC(=O)O)N1CCOCC1 (stereo unspecified) | inactive | –
55 | CC(C)(C)OC(=O)[C@H]([C@@H]1N[C@@H](C(=O)O)C(C)(C)S1)N1C(=O)c2ccccc2C1=O | – | -8.52% [at 11.4 µM]
56 | COc1ccc(NC(=O)N2CC[C@@]3(CCCN(C(C)=O)C3)C2)cc1 | inactive | –
57 | CC(C)CO/N=C1/C[C@@H](O)[C@@H](O)[C@@H]2[C@@H]3C(=O)N(C[C@@H]4CCCO4)C(=O)[C@H]3CC[C@@H]12 | – | -19.4% [at 11.4 µM]
58 | Cc1ccc(-c2nn3c(C)nnc3c3ccccc23)cc1S(=O)(=O)NCc1ccccc1 | inactive | –
59 | c1ccc2sc(SCSc3nc4ccccc4s3)nc2c1 | 3.16 µM (active) | –
60 | O=C1c2ccccc2C(=O)N1C[C@]1(C(=O)O)NCCS1(=O)=O | – | 8.42% [at 11.4 µM]
61 | Cc1ccc([C@@]2(C)CC/C(=N/N=C3\CC[C@](C)(c4ccc(C)c(C)c4)c4cc(C)c(C)cc43)c3cc(C)c(C)cc32)cc1C | – | -0.566% [at 11.4 µM]
62 | O=S(=O)(CC(O)COc1ccccc1Cl)c1ccccc1 (stereo unspecified) | – | -5.32% [at 11.4 µM]
63 | CCN1CCC[C@H]1CNC(=O)c1c(OC)ccc(Br)c1OC | inactive | –
64 | COc1ccc2[nH]cc(CCNc3ncncc3-c3cccnc3)c2c1 | 0.794 µM (active) | –
65 | CO/N=C(\C(=O)N[C@@H]1C(=O)N2C(C(=O)[O-])=C(C[N+]3(C)CCCC3)CS[C@@H]12)c1csc(N)n1 | inactive | –
66 | COc1ccc(NC(=O)N2CCCC3(CCN(C(=O)c4ccc(OC)cc4)CC3)C2)cc1 | 12.6 µM (active) | –
67 | COc1ccccc1-c1nc(NCc2cccs2)c2ccccc2n1 | 12.6 µM (active) | –
68 | Cc1ccc(S(=O)(=O)N(CC(=O)N2CCN(c3ccc(F)cc3)CC2)C2CCCCC2)cc1 | 1 µM (active) | –
69 | COc1ccc2[nH]cc(CCNc3ncnc4ccc(-c5ccoc5)cc34)c2c1 | 3.98 µM (active) | –

Row | SMILES | AC50 | activity, negative = inhibition
70 | FC(F)(F)c1cc(-c2ccco2)nc(NCc2cccs2)n1 | 25.1 µM (active) | –
71 | Cn1ncc(Cl)c1C(=O)Nc1cccnc1 | inactive | –
72 | CCc1cccc(NC(=O)CN(C)S(=O)(=O)c2cnc[nH]2)c1 | 2.51 µM (active) | –
73 | C[C@@H]1C[C@H](OC(=O)[C@@H](O)c2ccccc2)CC(C)(C)N1C | – | -14.4% [at 25.6 µM]
74 | CCN1CCN(C(=O)N[C@H](C(=O)N[C@@H]2C(=O)N3[C@@H]2SC(C)(C)[C@@H]3C(=O)O)c2ccccc2)C(=O)C1=O | inactive | –
75 | Cc1ccc(S(=O)(=O)Nc2ccccc2C=O)cc1 | – | -24.7% [at 11.4 µM]
76 | CC(C)C(=O)NCCCc1ccccc1 | – | 2.86% [at 11.4 µM]
77 | O=C(Nc1cccnc1)C1COc2ccccc2O1 (stereo unspecified) | inactive | –
78 | O=C(Cc1ccccc1[N+](=O)[O-])NCCSCc1c(F)cccc1Cl | 14.1 µM (active) | –
79 | Cc1cc(CC(=O)O)n(C)c1C(=O)c1ccc(Cl)cc1 | – | -11.7% [at 25.6 µM]
80 | COc1ccc(/C=N\NC(=O)O)cc1 | – | -13.4% [at 11.4 µM]
81 | CCc1ccc(OCC(=O)NC(=S)Nc2ccc(F)cc2)c(Br)c1 | – | -0.136% [at 2.29 µM]
82 | O=C(c1cccc(F)c1)N1CCC[C@@]2(CCN(C(c3ccccc3)c3ccccc3)C2)C1 | 3.98 µM (active) | –
83 | CC(C)n1cc(/C=C2/SC(=O)N(CC(=O)Nc3ccc4c(c3)OCO4)C2=O)c2ccccc21 | 0.316 µM (active) | –
84 | C=C(C)C1Cc2nc(N)nc(C)c2C1 (stereo unspecified) | inactive | –
85 | CO[C@H]1COC(=O)C/C=C\[C@@H](C)COC(=O)[C@@H](C)NC(=O)C/C=C\[C@@H]1C | – | 14.4% [at 11.4 µM]
86 | CCOc1ccc(NC(=O)C(=O)NCC2CCCN2CC)cc1 (stereo unspecified) | inactive | –
87 | Cc1ccc(/C=C/C2=Cc3c(sc(NC(=O)CSc4n[nH]c(N)n4)c3C#N)C(C)(C)C2)o1 | 14.1 µM (active) | –
88 | COc1ccc(C(=O)Nc2cccc(-c3cnc4ccccc4n3)c2)cc1 | 2.51 µM (active) | –
89 | Cc1cccc(CNc2cc(-c3ccc(C(=O)N(C)C)cc3)ncn2)c1 | 3.16 µM (active) | –
90 | C/C(CC(=O)Nc1cc(C)ccn1)=N\NC(=O)COc1cccc(C)c1 | – | -15.1% [at 2.29 µM]
91 | CO[C@@H]1COC(=O)CC=C[C@@H](C)[C@@H]2C=C[C@H](O)[C@@H](COC(=O)[C@H](C)NC(=O)CC=C[C@H]1C)O2 | – | -23.2% [at 11.4 µM]
